A selection: hits, their analogues and other compounds. The true share with any hit is near 10%.
G9a inh: inhibitors of human histone lysine methyltransferase G9a; Q96KQ7; G9a H3K9 monomethylation, AlphaScreen, 2 h; Potency, µM (top dose mostly 102 µM), without a hit: top-dose activity, negative = inhibition, usual class: inhibitors; 350,000 compounds, 8.8% hits; also: % is scaled to controls: 0 for no effect and ±100 for the full control effect; nearly all actives have a fitted effect of over 75% in size
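Readings reflect AlphaScreen signal from monomethyl-H3K9 antibody detection. HMT at 20 nM; substrate b-H3K9 500 nM; cofactor SAM 20 uM; 2 h RT reaction; compounds tested as titrations in qHTS with 15 min preincubation.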
JMJD2A Tudor inh: blocks the human JMJD2A Tudor domain. 390,000 compounds, 4.4% hits. AID 504339. O75164. Potency, µM (doses to about 114 µM), inactives show at the top dose activity change, negative = inhibition, usual class: inhibitors. AlphaScreen JMJD2A-Tudor / H3K4me3 peptide binding; also: % is scaled to controls: 0 for no effect and ±100 for the full control effect; nearly all actives have a fitted effect of over 50% in size
Target sequence (O75164 whole entry, looked up, the tested form may be a part): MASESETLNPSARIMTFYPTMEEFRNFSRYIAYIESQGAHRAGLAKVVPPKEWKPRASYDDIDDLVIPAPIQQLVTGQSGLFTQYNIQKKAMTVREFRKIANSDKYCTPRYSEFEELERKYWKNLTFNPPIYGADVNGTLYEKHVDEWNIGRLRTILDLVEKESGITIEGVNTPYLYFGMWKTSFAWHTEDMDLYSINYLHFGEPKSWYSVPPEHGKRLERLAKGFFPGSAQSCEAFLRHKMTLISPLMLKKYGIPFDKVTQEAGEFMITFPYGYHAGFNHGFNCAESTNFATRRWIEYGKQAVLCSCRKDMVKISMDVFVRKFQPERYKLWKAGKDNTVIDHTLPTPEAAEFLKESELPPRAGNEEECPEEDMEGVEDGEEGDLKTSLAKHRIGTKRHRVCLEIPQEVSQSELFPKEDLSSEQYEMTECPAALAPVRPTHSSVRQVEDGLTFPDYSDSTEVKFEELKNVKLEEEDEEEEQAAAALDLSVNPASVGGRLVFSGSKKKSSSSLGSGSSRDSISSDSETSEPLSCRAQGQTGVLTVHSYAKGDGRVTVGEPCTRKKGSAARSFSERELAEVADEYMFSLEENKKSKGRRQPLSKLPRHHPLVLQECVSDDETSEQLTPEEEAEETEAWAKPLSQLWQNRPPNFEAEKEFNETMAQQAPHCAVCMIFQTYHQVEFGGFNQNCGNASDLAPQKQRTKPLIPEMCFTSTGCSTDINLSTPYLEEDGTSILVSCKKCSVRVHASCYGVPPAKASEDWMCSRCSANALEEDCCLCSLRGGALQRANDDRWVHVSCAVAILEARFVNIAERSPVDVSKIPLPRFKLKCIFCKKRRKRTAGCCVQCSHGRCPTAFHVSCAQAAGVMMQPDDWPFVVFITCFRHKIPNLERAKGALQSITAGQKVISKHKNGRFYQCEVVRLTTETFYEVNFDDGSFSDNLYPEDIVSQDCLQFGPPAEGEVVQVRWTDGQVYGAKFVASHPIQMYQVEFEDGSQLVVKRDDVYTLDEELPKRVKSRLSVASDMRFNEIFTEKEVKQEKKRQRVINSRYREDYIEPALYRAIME
L3MBTL1 block: blocks human L3MBTL1 | AlphaScreen L3MBTL1–H3K9me1 peptide binding | Potency, µM (titrated, usually from 57.1 µM), inactives show at the top dose activity, negative = inhibition, most hits filed as inhibitors | 230,000 compounds, 0.66% hits; also: % is scaled to controls: 0 for no effect and ±100 for the full control effect; nearly all actives have a fitted effect of over 60% in size
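L3MBTL1 (50 nM) pre-complexed 30 min with biotinylated H3(1-15)K9me1 peptide (75 nM), then compounds added for 30 min at room temperature; AlphaScreen streptavidin donor/nickel chelate acceptor beads (10 ug/mL final) read after 30 min dark incubation.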
BAZ2B block: blocks human BAZ2B | Q9UIF8 | AlphaScreen BAZ2B-H3K14Ac peptide displacement | Potency, µM (doses to about 114 µM), inactives show top-dose activity change, negative = inhibition, actives largely listed as inhibitors | 360,000 compounds, 4.4% hits | AID 504333; also: % is scaled to controls: 0 for no effect and ±100 for the full control effect; nearly all actives have a fitted effect of over 60% in size
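Inhibition is scored as reduced AlphaScreen emission. The BAZ2B/b-H3(5-23)K14Ac complex (50 nM each) in PBS pH 7.4, 0.01% Tween-20 meets compound (up to 110 uM) for 30 min at RT before bead addition.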
HP1b chromo inh: blocks HP1-beta chromodomain binding to methylated histone tails. P83916. AlphaScreen HP1-beta / biotin-H3K9me3 peptide binding. Potency, µM (top dose mostly 114 µM), inactives show at the top dose activity change, negative = inhibition, usual class: inhibitors. 390,000 compounds, 0.56% hits. AID 540317; also: nearly all actives have a fitted effect of over 70% in size
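Compound inhibition of the preformed complex between 50 nM HP1-beta and 50 nM biotinylated H3K9me3 peptide was read by AlphaScreen. Buffer was PBS pH 7.4 with 0.01% Tween-20. Incubations ran 30 min at room temperature, with 10 ug/mL donor/acceptor beads.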
GLS inh: glutaminase GLS (human) inhibition; Potency, µM (highest dose often 45.5 µM), for inactives: at the highest dose activity change, negative = inhibition, usual class: inhibitors; O94925; 410,000 compounds, 0.21% hits; AID 624170; GLS enzymatic activity, qHTS titration; also: % is scaled to controls: 0 for no effect and ±100 for the full control effect
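Coupled fluorescence readout: glutamate oxidase/HRP/Amplex Red detect glutamate formed by hKGA from L-glutamine (1 mM solution added). Buffer 45 mM KH2PO4 pH 8.2, 0.02% Tween-20; reads at t0 and 30 min RT.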
Starred values were filed as active, the others as inactive; ? = inconclusive; · = no result shown; [ ] = remark or other dose. Calls follow the shape of the dose curve; as a rule, active = well fitted curve in the direction sought with a large enough effect; inconclusive = small, poorly fitted or top-dose-only effect, or another doubt; inactive = no such curve, though single readings can be large; an effect the other way counts as inactive or inconclusive. Potency is read from the fitted curve at half-maximal effect.

SMILES | G9a inh | JMJD2A Tudor inh | L3MBTL1 block | BAZ2B block | HP1b chromo inh | GLS inh
Cc1ccccc1OCC(=O)N(Cc1ccc(C(C)C)cc1)C1CCS(=O)(=O)C1 (stereo not given) | 3%[59 µM] | -15% | · | -13% | 32% | 4%
CN(C)c1ccc(C=C2SC(=S)NC2=O)cc1 | · | ? | · | · | -10%[57 µM] | 1%
COc1ccc(C)cc1NC(=O)CSc1nnc(-c2ccco2)n1N | 7%[12.7 µM] | -8%[57.1 µM] | -2% | 7% | 15% | 5%
Nc1nnnn1/N=C/c1cc(Cl)ccc1O | 15% | -3% | · | 1% | 59% | 40%
Cc1ccc(C)c(Nc2ncnc3c2cnn3-c2ccc(F)cc2)c1 | 7%[59 µM] | -7% | · | -1% | 48% | 3%
CC(CN1CCC(O)CC1)c1ccccc1 (stereo not given) | · | 2.8µM* | -4% | ? | ? | 6%
O=C(Cn1sc2ccccc2c1=O)Nc1ccccc1 | · | · | · | · | · | 7.1µM*
COc1ccc(/C=C2/C(=O)N(c3ccccc3)N=C2C)cc1Br | 35µM* | 18µM* | · | 13µM* | 22µM* | 5%
Cc1cc(=O)[nH]c(SCCOc2ccc(OC(C)C)cc2)n1 | 14µM* | ? | ? | -32% | 4% | -3%
O=C(N/N=C/C=C/c1ccco1)C(O)c1ccccc1 (stereo not given) | · | 56µM* | · | · | -6% | -5%
Fc1ccccc1NC(=S)Nc1cccc2cnccc12 | 18µM* | -36% | -2% | -36% | -30% | 5%
COc1cccc(C(=O)NCC(c2ccc(N(C)C)cc2)N2CCc3ccccc32)c1OC (stereo not given) | -43%[12.7 µM] | 10µM* | · | 14µM* | ? | 31%
Cc1ccc(NC(=O)C2CCCN(c3nnc(-n4c(C)ccc4C)s3)C2)c(C)c1 (stereo not given) | 18%[59 µM] | -28% | · | -12% | 46% | -1%
Cc1scc(-c2n[nH]c(=S)n2Cc2ccccc2)c1C | 1.6µM* | -5% | -12% | -31% | 21% | 17%
CCc1nc(N2CCN(C(=O)CCl)CC2)c2c3c(sc2n1)CC(C)CC3 (stereo not given) | 79µM* | -29% | -3% | -25% | 17% | -1%
CC1(C)Cc2c(C#N)c(NCC3CCCO3)nc(-c3ccco3)c2CO1 (stereo not given) | 10µM* | 41% | 22%[11.4 µM] | 11% | 96% | -2%
COc1ccc(/C=C/C(=O)NC(=S)NNC(=O)c2ccco2)cc1 | 13µM* | -11% | 132% | 9% | 23% | 31%
Cc1cc(C)cc(C(=O)NCC(=O)OCC(=O)N2c3ccccc3NC(=O)C2(C)C)c1 | -46%[59 µM] | -1% | 18µM* | 45µM* | 32% | 0%
O=C(O)c1ccc(NC(=S)NC(=O)c2ccc(-c3ccc(Br)cc3)o2)cc1 | 40µM* | 16µM* | · | 40µM* | 56µM* | 202%
CN(C)c1ccc(/C=C(\C#N)c2ccccc2)cc1 | 17% | ? | ? | -26% | 3% | 7%
O=C(COC(=O)/C=C/c1cccc(F)c1)Nc1ncccn1 | 71µM* | ? | · | 56µM* | -5% | ?
O=C(O)Cn1c(=S)sc2ccccc21 | 71µM* | -5% | 4% | 89µM* | 24% | 14%
COc1ccc(C(=O)Nc2ccc3oc(-c4ccc(OC)cc4)nc3c2)cc1 | -27%[59 µM] | -10% | · | -6% | 29% | 5%
O=C(CSCCO)Nc1cccc(C(F)(F)F)c1 | 1%[12.7 µM] | -6% | 6% | 4% | 37% | 1%
COC(=O)C1=C(C)N(Cc2ccc(OC)cc2)C(=O)/C1=C\c1ccco1 | 10µM* | 40µM* | -29% | 13µM* | ? | -3%
SMILES | G9a inh | JMJD2A Tudor inh | L3MBTL1 block | BAZ2B block | HP1b chromo inh | GLS inh
COc1ccc(C(=O)COC(=O)c2ccccc2NS(=O)(=O)c2ccc(O)c([N+](=O)[O-])c2)cc1 | ? | ? | -27% | 56µM* | -29% | 4%
CCc1cccc(NC(=O)CSc2ncc3c(n2)-c2cc(Cl)ccc2N(C)S3(=O)=O)c1 | -6%[59 µM] | -16% | · | 0% | -5% | -14%
COc1ccc(Cl)cc1NC(=O)CN(C(=O)c1ccco1)C1CCCCC1 | -5%[59 µM] | -13% | -16% | · | 20% | 12%
COC(=O)CCC(NS(=O)(=O)OCC(Cl)(Cl)Cl)c1ccccc1 (stereo not given) | · | -25% | 2% | 16%[57.1 µM] | 42% | -10%
Cc1ccnc(SCC(=O)c2ccc([N+](=O)[O-])cc2)n1 | 13µM* | -29% | -1% | ? | 10% | 6%
CNCCCOc1ccc(C(C)(C)c2ccccc2)cc1 | 7.9µM* | · | · | 79µM* | · | ·
CCOc1cc(-c2nc(-c3ccc(-c4ccc(C)cc4)nc3OC)no2)cc(OCC)c1OCC | 9%[59 µM] | 1% | · | 1%[57.1 µM] | 33% | 0%
O=c1[nH]c2ccccc2n1Cc1ccccc1 | -14%[59 µM] | 1% | 3% | -6% | 43% | 0%
Nc1ccccc1NC(=O)CCn1c(=S)[nH]c2ccccc2c1=O | 45µM* | -6% | · | -5% | 55% | 15%
CCC(=O)O | 30%[59 µM] | · | · | · | · | -17%
S=c1[nH]nc(-c2cccc(Cl)c2)n1CCN1CCCCC1 | ? | -35%[57.1 µM] | 0% | 7% | -7% | -4%
CCCC(=O)OCCNc1cc(SCc2ccco2)c2nonc2c1[N+](=O)[O-] | 20µM* | ? | ? | 25µM* | ? | 3%
Nc1ncnc2c1nc(Br)n2[C@@H]1O[C@H]2COP(=O)(O)O[C@@H]2[C@@H]1O | 36%[59 µM] | · | · | · | · | ·
O=C(CC1C(=O)NCCN1CC1CCCCC1)NCc1ccc(Cl)cc1 (stereo not given) | -41% | -3% | -1% | -7% | 30% | 7%
CC(=O)NS(=O)(=O)c1ccc(N=c2ssc3c2-c2cc(C)ccc2NC3(C)C)cc1 | ? | ? | -12% | ? | -10% | 2%
O=C(CN1C(=O)NC2(CCCC2)C1=O)NCCN1C(=O)S/C(=C\c2ccccc2F)C1=O | -22% | -8% | 8% | 18% | 19% | 3%
Cn1cnc([N+](=O)[O-])c1SCC(O)CCl (stereo not given) | -5% | -16% | 5% | -23% | 32% | 2%
CC(=O)c1c(C)[nH]c(C(=O)OCC(=O)Nc2cccc(S(=O)(=O)N(C)C)c2)c1C | 2%[59 µM] | -23% | 0% | 50µM* | 49% | 1%
CCCNC(=O)NNC(=O)c1ccc(F)cc1 | 1% | ? | 17% | -8% | -12% | 11µM*
O=C1CS/C(=N/N=C/c2ccccc2)N1Cc1ccco1 | · | -17% | 0% | -11% | 8% | -10%
